The values below come from the supplement of paper PMC6555819.

What all share (test): PBM binding z-score (relative to random genomic background probes); higher = stronger binding; sequences stand for … in GC…GCGATTGACAGCGTAGAATGAAGG
The subject of test [1] is FXR:RXRa (NR concentration 270 nM, RXRa partner concentration 90 nM). Summed up: (§1)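 Custom Agilent 4×180K protein-binding microarrays carried double-stranded probes. Their 34-nt variable regions held direct-repeat seeds, single-nucleotide variants, half-site ablations and random human genomic background sequences. Arrays were incubated 1 h with ligand-free nuclear receptor dimers in PBS pH 7.4, 2% milk, 0.02% Triton X-100, 1 mM DTT, 0.2 mg/mL BSA and 0.4 mg/ml salmon testes DNA. Antibodies against each partner (one per run) detected binding, and scanned fluorescence was regression-normalized. Binding z-scores use random background probes as reference.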

The subject of test [2] is LXRa:RXRa (NR concentration 270 nM, RXRa partner concentration 90 nM). Summed up:
as §1

For test [3], the system named is LXRa homodimer (NR concentration 270 nM). Summed up: as §1
Test [4] relates to LXRb:RXRa (NR concentration 270 nM, RXRa partner concentration 90 nM). Summed up: as §1
Test [5] has as its system LXRb homodimer (NR concentration 270 nM). Summed up: as §1
Test [6] relates to PPARa:RXRa (NR concentration 270 nM, RXRa partner concentration 90 nM). The gist of the method: as §1
Test [7] relates to PPARg:RXRa (NR concentration 180 nM, RXRa partner concentration 90 nM). The gist of the method: as §1
In test [8] the test system is PPARg:RXRa 270nM:90nM, anti-RXR (NR concentration 270 nM, RXRa partner concentration 90 nM). The gist of the method:
as §1

The subject of test [9] is PPARg:RXRa 30nM:10nM, anti-RXR (NR concentration 30 nM, RXRa partner concentration 10 nM). The gist of the method:
as §1

The test system of test [10] is PPARg:RXRa 90nM:30nM, anti-RXR (NR concentration 90 nM, RXRa partner concentration 30 nM). The gist of the method:
as §1

Test [11] has as its system PPARg:RXRa DBDmut IVT, anti-RXR (DBD mutation: RXRa K156A/R161A, NR concentration 270 nM, RXRa partner concentration 90 nM). Summed up:
as §1

The subject of test [12] is PPARg:RXRa IVT, anti-PPARg (NR concentration 270 nM, RXRa partner concentration 90 nM). The gist of the method:
as §1

The subject of test [13] is PPARg DBDmut:RXRa IVT, anti-PPARg (DBD mutation: PPARg1 K132A/R137A, NR concentration 270 nM, RXRa partner concentration 90 nM). Summed up:
as §1

Test [14] concerns PPARg DBDmut IVT, anti-PPARg (DBD mutation: PPARg1 K132A/R137A, NR concentration 270 nM). The gist of the method: as §1
Test [15] concerns PPARg homodimer (NR concentration 180 nM). Summed up: as §1
Test [16] deals with PXR:RXRa (NR concentration 270 nM, RXRa partner concentration 90 nM). Summed up: as §1
The subject of test [17] is PXR homodimer (NR concentration 270 nM). Summed up:
as §1

Test [18] concerns RARa:RXR (NR concentration 270 nM, RXRa partner concentration 90 nM). Summed up: as §1
Test [19] has as its system RARa homodimer (NR concentration 270 nM). Summed up:
as §1

The subject of test [20] is RARb:RXRa (NR concentration 270 nM, RXRa partner concentration 90 nM). The gist of the method: as §1

In the case of GGAACGAGGGCAAAGTTTATAGCATCTGTCGACG, the PBM binding z-score was 1.77 in test [1]; 1.29 in [2]; 0.174 in test [3]; 1.19 in test [4]; -0.358 in test [5]; 4.45 in test [6]. The PBM binding z-score in test [7] came out at 7.54; in [8] it was 7.55; in [9], 7; in test [10], 7.92; in test [11] it was 4.26; in [12], 4.43. Further, the PBM binding z-score in test [13] worked out at 0.246; in test [14], 0.345; in test [15], 0.817; in [16], 1.91; in test [17], 0.961; in test [18] it was 1.74. In addition, the PBM binding z-score in [19] came to 0.0168; in [20], 2.6.
With TCGAGTAGGTTAGGGGCATTCCGAATGGCGTCGA, the PBM binding z-score in [1] is 0.369; in [2] it was 0.403; in [3], -0.233; in [4] it was 0.645; in test [5], -0.872; in test [6], 1.25. The PBM binding z-score was found to be 0.541 in [7]; 2.27 in test [8]; 1.24 in test [9]; 1.64 in test [10]; 2.28 in test [11]; 1.28 in test [12]. Moreover, the PBM binding z-score in [13] is -1.42; in [14], -0.881; in test [15], 0.639; in test [16], 0.385; in test [17], -0.429; in test [18], 0.334. Besides, the PBM binding z-score in test [19] is -0.756; in test [20] it was 1.06.
On to ATCGAAAGGTCGAAGGTGGGTATACCCACCCGAA, for which the PBM binding z-score was determined as 4.08 in test [1]; 3.18 in test [2]; 0.0928 in [3]; 2.34 in test [4]; 0.437 in [5]; 4.28 in test [6]. In addition, the PBM binding z-score in test [7] was 3.74; in test [8] it was 3.99; in test [9] it was 1.28; in test [10] it was 2.77; in [11] it was -0.494; in test [12] it was 1.52. Moreover, the PBM binding z-score is 0.29 in [13]; 0.264 in test [14]; 1.05 in test [15]; 2.11 in [16]; -0.101 in [17]; 3.05 in test [18]. Further, the values for the PBM binding z-score in [19] and in test [20] were -0.341 and 3.51, respectively.
As to TCGAGTAGGTTAGTCGGGGCATTCATCCAACATA, the PBM binding z-score was 0.0168 in test [1]; -0.035 in test [2]; 0.0686 in test [3]; 0.86 in test [4]; -0.262 in [5]; 0.795 in test [6]. Besides, the PBM binding z-score in test [7] is 0.0659; in [8], 0.755; in [9] it was 1.55; in test [10], 0.83; in [11] it was 2.52; in test [12] it was 2.11. The PBM binding z-score in test [13] is 0.0178; in test [14], -0.145; in [15], 0.384; in [16], 0.279; in [17] it was 0.0478; in [18], 0.5. The values for the PBM binding z-score in test [19] and in test [20] were -0.336 and 0.665, respectively.
As for ACTATCAGTTGAGACGAGGGCAACCGATAGGTTG, the PBM binding z-score in test [1] is 0.189; in test [2] it was 0.0109; in test [3] it was -0.515; in test [4], -0.348; in test [5], -0.0586; in test [6], 0.26. Further, the PBM binding z-score in [7] is 0.645; in test [8], 0.00158; in test [9], 0.149; in test [10] it was -0.0981; in test [11], -0.519; in [12] it was 0.218. For the same sequence, the PBM binding z-score in test [13] is -0.42; in test [14], -0.235; in [15], 0.148; in test [16], 1.44; in test [17] it was -0.0291; in test [18] it was 0.7. The PBM binding z-score in test [19] was -0.128; in test [20] it was 0.903.
In the case of GCTATTAGTTGAAAGGGAAACCGAATGATTCTCG, the PBM binding z-score was -0.0917 in test [1]; -0.171 in test [2]; 0.0809 in test [3]; -0.236 in test [4]; -0.289 in test [5]; 0.000801 in test [6]. Moreover, the PBM binding z-score in test [7] stood at 0.567; in [8], 1.6; in test [9], 0.38; in test [10], 1.25; in [11] it was 0.303; in test [12] it was 0.0307. Also, the PBM binding z-score in test [13] was 0.646; in test [14] it was 0.468; in test [15], 0.766; in test [16], -0.0354; in test [17], 0.0349; in [18] it was 0.204. Also, the figures for the PBM binding z-score in test [19] and in [20] were 1.17 and -0.128, respectively.
Regarding CGTCCAAGGTCAAAGGTCAGTGTAGAGATGACGG, the PBM binding z-score in [1] came out at 8.42; in test [2] it was 7.04; in test [3], 3.99; in test [4], 6.49; in test [5], 1.91; in [6], 7.25. Also, the PBM binding z-score was found to be 10.7 in test [7]; 9.05 in [8]; 7.79 in test [9]; 9.69 in test [10]; 4.11 in test [11]; 5.93 in test [12]. Also, the PBM binding z-score in test [13] was determined as 0.888; in test [14], 1.64; in [15] it was 5.56; in test [16], 7.16; in test [17] it was 1.91; in test [18] it was 8.91. For the same sequence, the values for the PBM binding z-score in test [19] and in [20] were 3.88 and 5.94, respectively.
